The source of these data is PubChem BioAssay (NCATS).

Inconclusive results are not listed. The source made the active and inactive calls. The call rests on the fitted dose curve; in most records, active means well fitted cell-killing curve with a large enough effect; inconclusive means small, poorly fitted or top-dose-only effect, or effect the other way; inactive means no such curve, though single readings can be large or run the other way.

Assay [1] in a line: Quantitative High-Throughput drug screen in 47 multiple myeloma cell lines against the NCATS MIPE library collection: PCM6_Riken cell viability assay (AID 1919870). Further: nearly all actives have a fitted effect of over 30% in size. The note with it: CellTiter-Glo ATP, 48 h; series mostly up to 45.8 µM. In outline:
(§1)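 Inhibition of viability over 48 h was scored by ATP content (CellTiter-Glo) in 500-cell wells. Zero and full viability were defined by media-only and DMSO-only wells.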
A general note: ATP-based viability assays read luminescence as a measure of living cells.

Assay [2] can be described thus: Quantitative High-Throughput drug screen in 47 multiple myeloma cell lines against the NCATS MIPE library collection: RPMI8226_ATCC cell viability assay (AID 1919871). Further: nearly all actives have a fitted effect of over 30% in size. As to conditions: RPMI8226 myeloma viability, CellTiter-Glo ATP luminescence, 48 h; series mostly up to 45.8 µM. In outline:
as §1

A short description of assay [3]: Quantitative High-Throughput drug screen in 47 multiple myeloma cell lines against the NCATS MIPE library collection: OPM2_DSMZ cell viability assay (AID 1919872). Further: nearly all actives have a fitted effect of over 30% in size. The note with it: OPM2 myeloma viability, CellTiter-Glo ATP luminescence, 48 h; series mostly up to 45.8 µM. In outline: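 Approved and investigational drugs from MIPE 4.0 were added by pin tool to 500 cells per well. After 48 hours at 37C, ATP-based CellTiter-Glo luminescence indicated remaining viability.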

Assay [4] is described as follows: Quantitative High-Throughput drug screen in 47 multiple myeloma cell lines against the NCATS MIPE library collection: KMS28BM_JCRB cell viability assay (AID 1919874). Further: nearly all actives have a fitted effect of over 35% in size. As to conditions: CellTiter-Glo ATP, 48 h; series mostly up to 45.8 µM. In outline:
as §1

Assay [5] can be described thus: Quantitative High-Throughput drug screen in 47 multiple myeloma cell lines against the NCATS MIPE library collection: KMS11_JCRBsus cell viability assay (AID 1919873). Further: nearly all actives have a fitted effect of over 50% in size. As to conditions: KMS11 myeloma viability, CellTiter-Glo ATP luminescence, 48 h; series mostly up to 45.8 µM. The method in brief: as §1
Potency means the concentration at half of the fitted maximal effect.

Consider `O=c1cc(-c2ccccc2)oc2cc(O)cc(O)c12`, for which the Potency in assay [1] was 20.9 µM (active). The Potency entry in assay [2], in assay [3] and in assay [4] was “inactive” throughout.

Turning to `CN(C)CCC=C1c2ccccc2COc2ccc(CC(=O)O)cc21`, the Potency result in assay [1], in assay [2], in assay [3], in assay [5] and in assay [4] was “inactive” each time.

As to `O=C1C[C@@H](c2ccc(O)cc2)Oc2cc(O)cc(O)c21`, the Potency result in assay [1], in assay [2], in assay [3] and in assay [4] was “inactive” each time.

Take `O=C1c2ccccc2-[n+]2ccc3c([nH]c4ccccc43)c21`: the Potency in assay [1] was 0.59 µM (active); in assay [2] it was 2.96 µM (active); in assay [3] it was 2.64 µM (active); in assay [4] it was 1.32 µM (active).

Consider `CC(C(=O)O)c1ccc(-c2ccccc2)c(F)c1` (centres undefined), for which the Potency in assay [1] and in assay [4] was 14.8 µM (active) in each case. The Potency result in assay [2] and in assay [3] was “inactive” throughout.

Regarding `COC[C@@H](c1ccc(C(F)(F)F)cc1)N1CCN(C2(C)CCN(C(=O)c3c(C)ncnc3C)CC2)C[C@H]1C`, the Potency in assay [1] is 20.9 µM (active). Moreover, the Potency entry in assay [2], in assay [5] and in assay [4] was “inactive” each time.

With `Nc1ncnc2c1ncn2[C@@H]1O[C@H](CO)C[C@@H]1O`, the Potency result in assay [1] and in assay [3] was “inactive” each time.

For the compound `CN(C)c1cc(NC(=O)CNC(C)(C)C)c(O)c2c1C[C@@H]1C[C@H]3[C@H](N(C)C)C(=O)C(C(N)=O)=C(O)[C@@]3(O)C(=O)C1=C2O`, the Potency result in assay [1], in assay [2], in assay [5] and in assay [4] was “inactive” in each case.

Take `COc1cc(NC(=O)c2ccc(-c3ccc(Cl)cc3)o2)cc(OC)c1`: the Potency in assay [1] is 5.9 µM (active). Further, the Potency entry in assay [2], in assay [5] and in assay [4] was “inactive” each time.

As for `COc1ccc(C2CC(c3ccccc3)=NN2c2ccc(S(N)(=O)=O)cc2)cc1` (centres undefined), in assay [1], the Potency is 26.4 µM (active). The Potency entry in assay [3] is “inactive”.

Regarding `CNC(=O)c1ccccc1Sc1ccc2c(C=Cc3ccccn3)n[nH]c2c1`, the Potency was 7.43 µM (active) in assay [1], 18.7 µM (active) in assay [2], 1.18 µM (active) in assay [5] and 23.5 µM (active) in assay [4].

As for `C=C1C(=O)OC2C=C(C)CCC=C(C)CCC12` (centres undefined), the Potency in assay [1] was 18.7 µM (active); in assay [3], 20.9 µM (active); in assay [5], 20.9 µM (active); in assay [4], 18.7 µM (active).

Regarding `CN1CCN(CCOc2cc(OC3CCOCC3)c3c(Nc4c(Cl)ccc5c4OCO5)ncnc3c2)CC1`, the Potency in assay [1] was 9.35 µM (active); in assay [5] it was 23.5 µM (active). In addition, in assay [3], the Potency result is “inactive”.

Regarding `Nc1ncnc2ccccc12`, the Potency in assay [1] is 20.9 µM (active). The Potency entry in assay [3], in assay [5] and in assay [4] was “inactive” each time.

With `CC(C)(Cc1ccc2ccccc2c1)NC[C@@H](O)COc1cccc(Cl)c1C#N`, the Potency result in assay [1], in assay [3], in assay [5] and in assay [4] was “inactive” each time.

`CNC1CCC(N(Cc2cccc(-c3ccncc3)c2)C(=O)c2sc3c(F)ccc(F)c3c2Cl)CC1` (centres undefined): the Potency in assay [1] was 14.8 µM (active); in assay [2], 18.7 µM (active); in assay [4], 26.4 µM (active).

As to `O=c1c(-c2ccc(O)cc2)coc2cc(O)ccc12`, the Potency entry in assay [1], in assay [3], in assay [5] and in assay [4] was “inactive” each time.

As for `CC(=O)N(C)C1(c2ccccc2)CCN(CCC[C@]2(c3ccc(Cl)c(Cl)c3)CCCN(C(=O)c3ccccc3)C2)CC1`, the Potency in assay [1] was 13.2 µM (active); in assay [2], 23.5 µM (active); in assay [5], 9.35 µM (active); in assay [4] it was 20.9 µM (active).

Turning to `CC(C)C[C@H](CC(=O)O)C(=O)N[C@@H](Cc1c[nH]c2ccccc12)C(=O)N[C@@H](C)c1ccccc1`, the Potency result in assay [1], in assay [3] and in assay [5] was “inactive” each time.

Take `c1ccc2c(Cc3c[nH]c4ccccc34)c[nH]c2c1`: the Potency is 4.69 µM (active) in assay [1], 26.4 µM (active) in assay [3], 23.5 µM (active) in assay [5] and 18.7 µM (active) in assay [4].

As to `O=C(NCc1ccccc1)c1csc(Nc2ccncn2)n1`, the Potency in assay [1] is 8.33 µM (active); in assay [2], 20.9 µM (active); in assay [5], 26.4 µM (active); in assay [4], 18.7 µM (active).

As to `CC1(C)Cc2c(sc(NC(=S)NC(=O)c3ccccc3)c2C(=O)O)CO1`, the Potency entry in assay [1], in assay [2], in assay [5] and in assay [4] was “inactive” throughout.

`Cc1cc(OCCCc2c(C(=O)O)n(Cc3cccnc3)c3c(-c4c(COc5ccc(N6CCN([S+](C)(=O)[O-])CC6)cc5)nn(C)c4C)cccc23)cc(C)c1Cl`: the Potency is 20.9 µM (active) in assay [1], 10.5 µM (active) in assay [3], 23.5 µM (active) in assay [5] and 23.5 µM (active) in assay [4].

`COc1cccc2c1CCCC2CCCN1CCN(C2CCCCC2)CC1` (centres undefined): the Potency was 13.2 µM (active) in assay [1], 14.8 µM (active) in assay [2] and 18.7 µM (active) in assay [4].

Turning to `Oc1ccc(C2CCN(c3ccnc4ccccc34)CC2)cc1O`, the Potency in assay [1] is 13.2 µM (active); in assay [2], 16.6 µM (active); in assay [4], 4.69 µM (active).

In the case of `NC1=N[C@@]2(c3cc(NC(=O)c4ccc(F)cn4)ccc3F)COC[C@@H]2CS1`, the Potency was 11.8 µM (active) in assay [1], 23.5 µM (active) in assay [5] and 18.7 µM (active) in assay [4]. Further, the Potency result in assay [2] was “inactive”.

With `CCC(=O)NC[C@H](Cc1ccc(OCCc2nc(-c3ccccc3)oc2C)cc1)NC(C)=CC(=O)c1ccc(C(F)(F)F)cc1`, the Potency entry in assay [1] and in assay [4] was “inactive” in each case. For the same compound, the Potency in assay [2] is 23.5 µM (active).
